Shown are actives, neighbours in structure and some others; about 22% of the full set was active somewhere.
Pf growth 48h = inhibits P. falciparum growth in the first generation, 48 h. P. falciparum luciferase growth in erythrocytes, 48 h. Potency, µM (highest dose often 28.7 µM), for inactives: at the highest dose activity change, negative = inhibition, actives largely listed as inhibitors. 310,000 tested, 5.9% active. AID 504832; also: potency is read from the fitted curve at half-maximal effect; % is scaled to controls: 0 for no effect and ±100 for the full control effect
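Cell-based growth assay: transgenic P. falciparum expressing firefly luciferase, cultured in red cells within RPMI 1640 containing 0.5% w/v Albumax, 24 mM bicarbonate and gentamycin. A drop in luciferase activity indicates inhibition.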
Cycloheximide cs = counter-screen hit for Shiga toxin inhibitors, cycloheximide. AID 2314. cell reporter, cycloheximide protein synthesis inhibition counterscreen. max response, %. 300,000 tested, 12% active; in the data active = max response mostly above about 13%, no sharp cut-off; inactive = mostly below about 14%; also: read at 38.3 µM for the half of the compounds with a filed dose; 0% is about no effect
Pf growth 96h = P. falciparum growth inhibition at 96 hours. P. falciparum luciferase reporter growth, 96 h. Potency, µM (titrated, usually from 28.7 µM), inactives show at the highest dose activity change, negative = inhibition, actives largely listed as inhibitors. 320,000 tested, 6.9% active. AID 504834; also: potency is read from the fitted curve at half-maximal effect; % is scaled to controls: 0 for no effect and ±100 for the full control effect
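Compounds incubated with erythrocytes infected by luciferase-expressing P. falciparum (2% hematocrit, 0.05% parasitemia final) for 96 hours, 37 C in 5% CO2. Growth inhibition scored as decreased luciferase luminescence.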
LmPK inhibitor = inhibitors of Leishmania mexicana pyruvate kinase; purified LmPK, Kinase-Glo ATP luminescence, 1 h; Potency, µM (series often up to 57.5 µM), for the others: at the top dose activity change, negative = inhibition, hits mostly inhibitors; 290,000 tested, 0.37% active; AID 1721; also: potency is read from the fitted curve at half-maximal effect; % is scaled to controls: 0 for no effect and ±100 for the full control effect
Target sequence (Q27686 whole entry, looked up): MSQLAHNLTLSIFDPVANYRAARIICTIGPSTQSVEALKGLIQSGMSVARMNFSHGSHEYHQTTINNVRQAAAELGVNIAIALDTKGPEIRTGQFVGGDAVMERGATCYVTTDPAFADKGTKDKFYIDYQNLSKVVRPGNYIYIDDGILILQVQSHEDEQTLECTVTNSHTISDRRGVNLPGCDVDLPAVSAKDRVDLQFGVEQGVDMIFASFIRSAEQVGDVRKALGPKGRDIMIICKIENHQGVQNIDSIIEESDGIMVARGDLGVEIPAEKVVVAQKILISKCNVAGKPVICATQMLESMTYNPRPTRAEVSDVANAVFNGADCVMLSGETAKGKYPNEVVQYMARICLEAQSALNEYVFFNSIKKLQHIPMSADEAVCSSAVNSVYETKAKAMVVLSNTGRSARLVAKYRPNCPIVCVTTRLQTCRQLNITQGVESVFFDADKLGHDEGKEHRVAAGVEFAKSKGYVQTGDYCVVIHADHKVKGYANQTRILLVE
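In 50 mM imidazole pH 7.2 with 7 mM MgCl2, LmPK (0.1 nM) turned over PEP (0.5 mM) and ADP (0.1 mM) for 1 h at room temperature. Luciferase read-out of ATP.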
Shiga inhibitor = blocks Shiga toxin action in Vero cells; Vero cells, Shiga toxin protein synthesis inhibition reporter; inhibition, % at 38.7 µM; 290,000 tested, 9.2% active; AID 2315; in the data active = inhibition mostly above about 28%, no sharp cut-off; inactive = mostly below about 43%; also: 0% is about no effect
* = called active by the depositor; ? = inconclusive; / = no result given; [ ] = another dose, or the depositor's remark. Unless noted, calls follow the shape of the dose curve; as a rule, active = well fitted inhibition curve with a large enough effect; inconclusive = small, poorly fitted or top-dose-only effect, or another doubt; inactive = no such curve, though single readings can be large or run the other way.

SMILES | Pf growth 48h | Cycloheximide cs | Pf growth 96h | LmPK inhibitor | Shiga inhibitor
C=CCOc1ccc(CC(=O)O)cc1Cl | 0% | -1 | 13% | / | 17
COc1ccc(-c2csc(N3N=C(C)C(C)C3=O)n2)cc1 (centres undefined) | 99% | 15* | 12µM* | -9% | 37
O=C(c1ccccc1Sc1c(Cl)cccc1[N+](=O)[O-])N1CCOCC1 | 12% | -2 | ? | -1% | -2
COc1ccc(N(C(=O)c2ccc(S(=O)(=O)N3CCCC3)cc2)C2C=CS(=O)(=O)C2)cc1 (centres undefined) | 8% | -3 | 0% | 2% | -17
O=C(NCC1CCCO1)c1nc2c(nnn2Cc2ccccc2Cl)c(=O)[nH]1 (centres undefined) | -24% | -3 | 13µM* | 8% | -3
O=C(NC(=S)NNC(=O)c1cnccn1)c1ccc(Cl)cc1 | 4.1µM* | 9 | ? | 4% | 16
CC(=O)NC1C(OCc2ccccc2)OC2COC(c3ccccc3)OC2C1OCC(=O)O (centres undefined) | 36% | 41* | -21% | -5% | 33
COCCn1c(=NC(=O)c2ccc(S(=O)(=O)N3CCc4ccccc4C3)cc2)sc2cc(OC)ccc21 | ? | -4 | 5.2µM* | 7% | -5
Cc1c(C(=O)OCC(=O)N(C)CC(=O)Nc2ccc(F)cc2)oc2ccccc12 | -21% | / | -19% | / | /
COc1ccc(OC)c(C2CC(c3ccc(NS(C)(=O)=O)cc3)=NN2C(=O)c2ccccc2)c1 (centres undefined) | ? | 11 | ? | 8%[11.5 µM] | 41
O=C(c1cccs1)N1CCc2c([nH]c3ccccc23)C1c1ccc(Cl)cc1 (centres undefined) | 10µM* | -5 | 10µM* | 7% | 2
CCOC(=O)CSc1cc(C)c(C#N)c2nc3ccccc3n12 | 11% | -6 | 24% | 2% | -12
CC[n+]1c(/C=C(\C)SC)sc2ccccc21 | 0.29µM* | -1 | ? | -2% | 10
Cc1ccc(-n2c(O)c(/C=N/N3CCCCC3c3cccnc3)c(=O)[nH]c2=S)cc1 (centres undefined) | 14% | -6 | ? | 3% | -6
Cc1nn(C)cc1S(=O)(=O)Nc1ccccc1Br | 25% | 6 | 0% | -1% | -6
O=C(O)CC(CC(=O)NCC(O)c1ccccc1)c1ccccc1 (centres undefined) | 3% | -4 | 30% | 7% | -6
CC(C)(O)C#Cc1ccc(CN2CCCC(CO)(Cc3cccc(Cl)c3)C2)cc1 (centres undefined) | ? | -1 | -12% | 0% | 28
O=S(=O)(c1ccc(Cl)cc1)N1CCCCCC1 | 1% | -3 | 3% | -2% | 13
Cc1ccc(NC(=O)c2cc(S(=O)(=O)N3CCCC3)c[nH]2)c(C)c1 | -4% | 1 | -13% | -5% | -13
Cc1ccc(-c2noc(C3CCCCC3)n2)cc1 | 113% | 27 | 73% | -8% | 50*
COc1cc(-c2n[nH]c(=S)n2-c2cc(C(F)(F)F)ccc2Cl)cc(OC)c1OC | -13% | -2 | ? | ? | -13
CCOC(=O)N1CCN(CC(=O)Nc2nnc(C(F)(F)F)s2)CC1 | -12% | 6 | 31% | -3% | 4
CCC1(c2ccc(F)cc2)NC(=O)N(CC(=O)NCC(=O)Nc2cccc(C)c2C)C1=O (centres undefined) | -28% | / | 2% | / | /
CCCc1cc(=O)oc2cc(OCC(=O)NC3CCN(Cc4ccccc4)CC3)ccc12 | ? | -12 | ? | -9% | 11
COc1cccc(-c2nc(-c3ccc(NC(=O)c4cccs4)cc3)no2)c1 | 16% | 56* | 4.1µM* | -3% | 64*
SMILES | Pf growth 48h | Cycloheximide cs | Pf growth 96h | LmPK inhibitor | Shiga inhibitor
COc1ccc(CCN2C(=O)CC(C(C)c3ccccc3)C2=O)cc1OC (centres undefined) | ? | 8 | 52%[1.15 µM] | 1% | -23
CCc1ccc(NC(=O)c2ccnc(C(C)(C)C)c2)cc1 | -6% | -2 | -26% | -1% | -16
Nc1ccc(S(=O)(=O)NC2(C(F)(F)F)NC(=O)N(Cc3ccccc3)C2=O)cc1 (centres undefined) | 3% | 15 | 21% | -2% | 55
Cc1nc2sc(C(N)=O)c(N)c2c(C)c1CC(=O)c1ccccc1 | 33% | 30* | -34%[5.75 µM] | -2% | 92*
Cc1cnc(NC(=O)c2sc(Nc3ccccc3)nc2N)o1 | 29% | 28* | 8% | -2% | 90*
CCc1ccc(-c2nc(CS(=O)CC(=O)NCCN3CCCCCC3)c(C)o2)cc1 (centres undefined) | 13% | 27* | -5% | -1% | 22
CN(C)CCCCCCN(C)C | 3% | / | -8% | / | /
COC(=O)CSc1ccc(-c2nc3ccc(C)cc3[nH]2)cn1 | / | 20* | -27% | 3% | 13
CSc1cccc(NC(=O)Nc2ccccc2)c1 | 47% | 34* | -2% | 5% | 95
CCc1nonc1NC(=O)c1oc2ccccc2c1C | 9.3µM* | 36* | ? | -2% | 24
CCCOC(=O)c1cccc(Nc2nc(-c3cccnc3)nc3ccccc23)c1 | 9.3µM* | 0 | 0% | -1% | 12
O=C(O)c1ccc(-c2nc(-c3ccc(Cl)cc3Cl)cs2)cc1 | 244% | 34* | 225% | -2% | 77*
O=C(NC1CCCC1)C(c1cccnc1)N(Cc1ccccc1F)C(=O)c1csnn1 (centres undefined) | -31% | -3 | 32% | 2% | 6
O=C(CN1CCCCC1)Nc1cc(S(=O)(=O)N2CCOCC2)ccc1N1CCCC1 | -3% | / | ? | / | /
CCCCn1cnc2c(oc3nc4c(cc32)CCCC4)c1=O | 67% | 26* | -57% | -10% | 46
O=C(COc1coc(CN2CCN(c3ccccc3F)CC2)cc1=O)Nc1ccccc1 | 15% | / | 30% | / | /
Cc1ccc(NC(=O)C(Cc2ccccc2)NC(=O)c2ccco2)cc1 (centres undefined) | / | -3 | -20% | 1% | -7
COc1ccc2nc(-c3ccco3)c(-c3ccco3)nc2c1 | / | 54* | 17% | -8% | 56
O=C(Nc1ccc(Cc2ccncc2)cc1)c1ccc(Cl)c([N+](=O)[O-])c1 | ? | 8.6* | ? | 1% | -2
O=C(NC1CCCCC1)C1CCCN1S(=O)(=O)c1ccc(Cl)cc1 (centres undefined) | -18% | 6 | 46% | -4% | 3
O=C(N/N=C/c1ccc(N2CCOCC2)o1)c1cccc(F)c1 | 20% | 34* | 31% | -14% | 85*
COc1ccccc1C(=O)NC(=O)COC(=O)c1nc(Cl)ccc1Cl | 8% | / | 1% | / | /
O=C(NC1CC1)c1ccc(N2CCCCC2)c([N+](=O)[O-])c1 | 8.3µM* | 17* | 2.6µM* | -6% | 79*
COCC(C)n1c(C)cc(C(=O)CSc2nnc(N)s2)c1C (centres undefined) | ? | 24* | / | -3% | 37
C=CCn1c(SCC(N)=O)nc2scc(-c3ccc(C)o3)c2c1=O | 141% | 45* | 2% | -16% | 85*
O=C(Nc1nnc(C(F)(F)F)s1)c1ccc(Br)s1 | 39% | 21* | 16% | -2% | 54*

Source: PubChem
